# Shiga toxin inh: blocks Shiga toxin action in Vero cells; Vero cells, Shiga toxin protein synthesis inhibition reporter; 9.2% of 290,000 active; inhibition, % at 38.7 µM; in the data active means inhibition mostly above about 28%, no sharp cut-off; inactive means mostly below about 43%; further: 0% is about no effect
# AMA1-RON2 inh: AMA1-RON2 (P. falciparum) interaction inhibition; AlphaScreen AMA1-biotinylated RON2 peptide binding; Potency, µM (doses to about 58.2 µM), for inactives: at the top dose activity change, negative = inhibition, actives largely listed as inhibitors; 0.2% of 360,000 active;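 further: potency means the concentration at half of the fitted maximal effect; 0% = vehicle wells and -100% = peptide control; nearly all actives have a fitted effect of over 45% in size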
#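 AMA1 (3D7) with his tag at 25 nM final met compounds first, then biotinylated RON2 peptide at 25 nM; detection used donor plus acceptor beads, 10 µg/mL apiece, read by AlphaScreen after 30 min at room temperature.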
# HCV inh: HCV inhibition. Huh7.5.1 HCVcc-Cre infection, luciferase reporter, 44 h. Potency, µM (top dose mostly 41.8 µM), without a hit: at the highest dose activity change, negative = inhibition, hits mostly inhibitors. 3.4% of 340,000 active. AID 651820; further: potency means the concentration at half of the fitted maximal effect; on the % scale 0 is the no-effect control and ±100 the full control effect
#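 1,000 cells/well; 4 h culture; + compound; + HCVcc-Cre (~0.5 moi); 44 h; luciferase substrate, RT 15 min; read 15 sec.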
# Pf growth 96h: inhibits malaria parasite growth, 96 h; P. falciparum luciferase reporter growth, 96 h; Potency, µM (doses to about 28.7 µM), inactives show top-dose activity change, negative = inhibition, hits mostly inhibitors; 6.9% of 320,000 active; AID 504834; further: potency means the concentration at half of the fitted maximal effect; on the % scale 0 is the no-effect control and ±100 the full control effect
#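 Cell-based qHTS: luciferase-tagged P. falciparum in erythrocytes (2% hematocrit, 0.05% parasitemia final) incubated with compounds for 96 hours, 37 C, 5% CO2; luciferase detection reagent then added and luminescence measured.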
# Pf growth 48h: inhibits P. falciparum growth in the first generation, 48 h; Potency, µM (highest dose often 28.7 µM), inactives show at the top dose activity change, negative = inhibition, usual class: inhibitors; 5.9% of 310,000 active; P. falciparum luciferase growth in erythrocytes, 48 h; AID 504832; further: potency means the concentration at half of the fitted maximal effect; on the % scale 0 is the no-effect control and ±100 the full control effect
#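 In quantitative HTS format, infected erythrocytes bearing luciferase-reporter parasites were treated for a single generation at 37 C. Luminescence after adding detection reagent served as the growth measure.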
# Cycloheximide cs: counter-screen for Shiga toxin inhibitors: cycloheximide protein synthesis inhibition; cell reporter, cycloheximide protein synthesis inhibition counterscreen; max response, %; 12% of 300,000 active; AID 2314; in the data active means max response mostly above about 13%, no sharp cut-off; inactive means mostly below about 14%; further: read at 38.3 µM for the half of the compounds with a filed dose; 0% is about no effect
# Starred values were filed as active, the others as inactive; ? = inconclusive; . = not tested or not shown; ! = not active in a repeat; [ ] = another dose, or the depositor's remark. Most compounds without a hit are left out; they make up all but 21% or so of the library. Unless noted, the call rests on the fitted dose curve; in most records, active means well fitted curve in the direction sought with a large enough effect; inconclusive means small, poorly fitted or top-dose-only effect, or another doubt; inactive means no such curve, though single readings can be large; an effect the other way counts as inactive or inconclusive.
SMILES,Shiga toxin inh,AMA1-RON2 inh,HCV inh,Pf growth 96h,Pf growth 48h,Cycloheximide cs
CC(C)n1c(=O)c2ccccc2n1Cc1cn(-c2ccccc2)nn1,.,10%,.,.,.,.
Cc1ccc(N(C(=O)CCC(=O)Nc2nccs2)C(C(=O)NC(C)(C)C)c2ccc(O)cc2)cc1 (configuration not stated),-17,8%,-15%,8.3µM*,?,3
Nc1ccc(C2(c3ccc(N)cc3)c3ccccc3C(=O)c3ccccc32)cc1,.,-26%,-7%,.,.,.
COc1ccc(NC(=S)N2CCC3CC2c2cc(-c4ccc5c(c4)OCO5)ccc23)c(OC)c1 (configuration not stated),.,5%,.,.,.,.
CC[C@@H](CC1CCCCC1)C(=O)N(Cc1ccccc1)c1ccccc1,.,32%,10µM*,.,.,.
NC(N)=N/N=C/c1c(Cl)cccc1Cl,-4,0%,-25%,3.7µM*!,13µM*,1
COc1ccc(C/C(N)=N/OC(=O)c2ccc(Cl)cc2)cc1,55*,16%,-1%,-14%,?,21*
CCCNc1nc(Nc2ccc(C)cc2)nc(N2CCCC2)n1,-3,-12%,10µM*,2.1µM*,.,-2
O=C1/C(=C/c2cccs2)SC(=S)N1c1cccc(O)c1,61,-27%,-24%,22%,69%,26*
COc1ccc(Cl)cc1C(=O)Nc1ccccc1N1CCN(C(=O)C(C)C)CC1,-19,16%,?,5.2µM*,5.9µM*,-8
COc1ccccc1NC(=S)N(Cc1cccnc1)Cc1ccccc1Cl,24,-20%,?,?,?,0
COc1ccc(N2CCN(CCCNC(=O)c3cc4sccc4n3C)CC2)cc1,-16,?,13µM*,.,-13%,-1
CC1(c2ccc([N+](=O)[O-])cc2)NC(=O)N(CC(=O)Nc2cccnc2Cl)C1=O (configuration not stated),.,-7%,-21%,12µM*,4%,.
O=C(OCC(O)C(O)C(O)C(SCc1ccccc1)SCc1ccccc1)c1ccccc1 (configuration not stated),.,-13%,?,.,.,.
Cc1ccc(Nc2nc(Cl)nc(N(C)C#N)n2)cc1,-4,0%,?,7.4µM*,18%,-4
COC(=O)c1sccc1NC(=O)c1ccccc1,-19,24%,5%,0%,?,7
N[C@@H](CSSC[C@H](N)C(=O)O)C(=O)O,-5,.,.,.,.,-5
Cc1ccc(C(=O)Nc2ccccc2N2CCN(C(=O)C(C)C)CC2)cc1,-20,-16%,-16%,.,9.3µM*,1
Cc1c(-c2cccc(Cl)c2)nc2ccccc2c1C(=O)NC1CC1,-3,9%,-9%,10µM*,-24%,-5
CCOC(=O)CN(Cc1ccccc1)C(=O)OC(C)(C)C,10,.,.,22%,17%,-1
O=C(CSc1nnc(COc2ccc(F)cc2)o1)N1CCCCC1,-4,2%,0%,-25%,25%,-4
O=C(c1cccc(S(=O)(=O)Nc2ccc(Br)cc2)c1)N1CCCC1,.,-5%,16%,-7%,?,.
CC1CN(CC(=O)NCc2ccc(Cl)cc2)CC(C)O1 (configuration not stated),3,58%,6%,19%,6%,1
N#Cc1nc(-c2ccco2)oc1N1CCc2ccccc2C1,91*,?,?,35%,-2%,25*
CCC(C)N(NC(C)=O)c1nc(Cl)nc(NC(C)C)n1 (configuration not stated),-5,15%,1%,?,2.1µM*,-3
SMILES,Shiga toxin inh,AMA1-RON2 inh,HCV inh,Pf growth 96h,Pf growth 48h,Cycloheximide cs
N/C(Cc1ccc(Cl)cc1)=N\OC(=O)c1ccc2ccccc2c1,5,5%,32µM*,10µM*,?,9
CC(C)N(C(=O)CCl)c1ccccc1,.,4%,10µM*,.,.,.
Cc1ccc(N2C(=O)N(CC(=O)Nc3ccc(C)cc3Cl)C(=O)C2C)cc1 (configuration not stated),.,3%,?,-3%,14%,.
CC(C)CC(=O)Nc1ccc(Oc2ccc(NC(=O)CC(C)C)cc2)cc1,5,15%,-4%,?,20%,-1
CCCCN(C(=O)NC(=O)Nc1nc2ccc(OC)cc2s1)S(C)(=O)=O,48*,0%,26%,69%,115%,53*
COC(=O)C1=C(c2ccc3ccccc3c2)C[C@@H]2CC[C@H]1N2C(=O)NCC1CC1,.,-3%,?,?,3.3µM*,.
CCN1CCCC1CNc1ncnc2c1[nH]c1ccc(Cl)cc12 (configuration not stated),-5,-3%,?,1.5µM*,0.66µM*,-1
O=C(NCc1ccc2c(c1)OCO2)c1cc(COc2c(F)cccc2F)on1,42,23%,.,?,18%,37*
Cc1ccccc1OC(C)c1nc(-c2ccccc2)no1 (configuration not stated),48,68%,-1%,.,14%,38*
O=C(CN(Cc1cccs1)C(=O)CNS(=O)(=O)c1ccccc1)NC1CCCC1,-13,-10%,4%,317%,-2%,-9
O=C(CN1C(=O)COc2ccc(Cl)cc21)Nc1ccccn1,-3,-22%,11%,?,-14%,-3
Clc1ccc2c(c1)CNc1c(ncnc1N1CCOCC1)O2,-14,0%,?,?,?,12*
CN1C2CCC1CC(OC(c1ccccc1)c1ccccc1N)C2 (configuration not stated),.,-5%,?,.,.,.
CC(=O)OC1CC(OC2C(O)CC(OC3C(O)CC(OC4CCC5(C)C(CCC6C5CC(O)C5(C)C(C7=CC(=O)OC7)CCC65O)C4)OC3C)OC2C)OC(C)C1OC1OC(CO)C(O)C(O)C1O (configuration not stated),-20,14%,0.56µM*,.,.,-8
COc1ccccc1C(=O)NC(=O)COC(=O)CNC(=O)c1ccccc1F,.,-6%,8%,.,.,.
COc1ccc(C(=O)CC(=O)C(=O)Nc2ccc([N+](=O)[O-])cc2C)cc1,3,92%,?,3%,-7%[0.00184 µM],-2
O=C(Nc1nnc(-c2ccccc2)o1)c1ccc(Cl)cc1,-4,73%,-29%,?,?,9

# Screens from PubChem.
